The supplement of paper PMC10849652
About 7,900 targets were measured; listed, in parts, are those with a hit and a random draw of the rest. About 0.6% of all pairs of compound and target were hits. A number with no mark means an inactive call.

Tests used:
Experiment in all cases: log2 fold change, soluble protein after heating vs DMSO (PISA); higher = thermal stabilisation; K562 cells, 10 uM, 30 min; active = over 0.2 and 3.5 SD of the protein, either way, in both replicates (recomputed)
[1] = compound: COC1=CC=C(C=C1)CN2C=CC3=C2C=C(C=C3)C(=O)NO
How it was run: (§1)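 K562 cells at 2×10^6 cells/mL were exposed to 10 μM compound for 30 min, then aliquots were heated for 3 min across 48°C-58°C, pooled, and extracted in PBS containing 0.5% NP-40 at 4°C. The supernatant after 21,000xg for 90 min was taken as soluble protein and measured by TMTpro 16plex LC-MS/MS with channel sums equalised. Thermal stability is reported relative to control samples, with values from duplicates. Fold changes are given on a log2 scale.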

filanesib = compound: CON(C)C(=O)N1N=C(c2cc(F)ccc2F)S[C@@]1(CCCN)c1ccccc1 [filanesib]
How it was run: as §1

zotarolimus = compound: CO[C@H]1C[C@@H]2CC[C@@H](C)[C@@](O)(O2)C(=O)C(=O)N2CCCC[C@H]2C(=O)O[C@H]([C@H](C)C[C@@H]2CC[C@H](n3cnnn3)[C@H](OC)C2)CC(=O)[C@H](C)/C=C(\C)[C@@H](O)[C@@H](OC)C(=O)[C@H](C)C[C@H](C)/C=C/C=C/C=C/1C [zotarolimus]
How it was run: as §1

idasanutlin = compound: COc1cc(C(=O)O)ccc1NC(=O)[C@@H]1N[C@@H](CC(C)(C)C)[C@](C#N)(c2ccc(Cl)cc2F)[C@H]1c1cccc(Cl)c1F [idasanutlin]
How it was run: as §1

alisertib = compound: COc1cc(Nc2ncc3c(n2)-c2ccc(Cl)cc2C(c2c(F)cccc2OC)=NC3)ccc1C(=O)O [alisertib]
How it was run: as §1

[2] = compound: COc1cc2nc(-c3cc(F)ccc3O)nc(N[C@@H]3CNC[C@H]3C(C)(C)O)c2cc1OC
How it was run: as §1

gefitinib = compound: COc1cc2ncnc(Nc3ccc(F)c(Cl)c3)c2cc1OCCCN1CCOCC1 [gefitinib]
How it was run: as §1

[3] = compound: COc1cccc2cc(-c3nc([C@H]4CC[C@H](C(=O)O)CC4)n4ncnc(N)c34)[nH]c12
How it was run: as §1

lapatinib = compound: CS(=O)(=O)CCNCc1ccc(-c2ccc3ncnc(Nc4ccc(OCc5cccc(F)c5)c(Cl)c4)c3c2)o1 [lapatinib]
How it was run: as §1

pictilisib = compound: CS(=O)(=O)N1CCN(Cc2cc3nc(-c4cccc5[nH]ncc45)nc(N4CCOCC4)c3s2)CC1 [pictilisib]
How it was run: as §1

[4] = compound: CS(=O)(=O)c1ccc(-c2cnc(N)c(C(=O)Nc3ccccc3)n2)cc1
How it was run: as §1

crizotinib = compound: C[C@@H](Oc1cc(-c2cnn(C3CCNCC3)c2)cnc1N)c1c(Cl)ccc(F)c1Cl [crizotinib]
How it was run: as §1

[5] = compound: C[C@@H]1COCCN1C2=NC(=NC(=C2)C3(CC3)S(=O)(=O)C)C4=C5C=CNC5=CC=C4
How it was run: as §1

[6] = compound: C[C@H](C1=CC=C(C=C1)C(=O)NC2=C3C=CNC3=NC=C2)N
How it was run: as §1

duvelisib = compound: C[C@H](Nc1ncnc2nc[nH]c12)c1cc2cccc(Cl)c2c(=O)n1-c1ccccc1 [duvelisib]
How it was run: as §1

gandotinib = compound: Cc1cc(Nc2cc(CN3CCOCC3)c3nc(C)c(Cc4ccc(Cl)cc4F)n3n2)n[nH]1 [gandotinib]
How it was run: as §1

tozasertib = compound: Cc1cc(Nc2cc(N3CCN(C)CC3)nc(Sc3ccc(NC(=O)C4CC4)cc3)n2)n[nH]1 [tozasertib]
How it was run: as §1

[7] = compound: Cc1cc(SCc2sc(-c3ccc(C(F)(F)F)cc3)nc2C)ccc1OCC(=O)O
How it was run: as §1

doramapimod = compound: Cc1ccc(-n2nc(C(C)(C)C)cc2NC(=O)Nc2ccc(OCCN3CCOCC3)c3ccccc23)cc1 [doramapimod]
How it was run: as §1

ispinesib = compound: Cc1ccc(C(=O)N(CCCN)[C@@H](c2nc3cc(Cl)ccc3c(=O)n2Cc2ccccc2)C(C)C)cc1 [ispinesib]
How it was run: as §1

UniProt Q7Z4V5, sequence (Q7Z4V5 whole entry, looked up): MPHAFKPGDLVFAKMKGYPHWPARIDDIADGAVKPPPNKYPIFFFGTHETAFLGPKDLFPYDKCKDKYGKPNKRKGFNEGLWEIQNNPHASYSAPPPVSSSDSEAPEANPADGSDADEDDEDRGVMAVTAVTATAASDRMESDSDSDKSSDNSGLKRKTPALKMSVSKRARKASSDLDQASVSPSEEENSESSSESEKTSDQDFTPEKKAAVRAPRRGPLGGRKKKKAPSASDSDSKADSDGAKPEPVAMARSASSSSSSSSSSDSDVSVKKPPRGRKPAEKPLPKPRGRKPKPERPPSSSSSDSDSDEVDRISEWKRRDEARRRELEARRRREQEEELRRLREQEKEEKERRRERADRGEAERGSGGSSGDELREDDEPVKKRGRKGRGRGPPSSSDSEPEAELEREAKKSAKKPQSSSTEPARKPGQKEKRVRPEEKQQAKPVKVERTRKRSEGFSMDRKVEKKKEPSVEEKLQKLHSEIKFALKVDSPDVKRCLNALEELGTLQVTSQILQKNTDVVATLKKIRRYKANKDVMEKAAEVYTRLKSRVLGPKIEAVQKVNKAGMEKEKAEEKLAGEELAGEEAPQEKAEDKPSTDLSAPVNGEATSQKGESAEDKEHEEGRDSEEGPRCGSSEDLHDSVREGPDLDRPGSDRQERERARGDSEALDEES
UniProt P11142, sequence (P11142 whole entry, looked up): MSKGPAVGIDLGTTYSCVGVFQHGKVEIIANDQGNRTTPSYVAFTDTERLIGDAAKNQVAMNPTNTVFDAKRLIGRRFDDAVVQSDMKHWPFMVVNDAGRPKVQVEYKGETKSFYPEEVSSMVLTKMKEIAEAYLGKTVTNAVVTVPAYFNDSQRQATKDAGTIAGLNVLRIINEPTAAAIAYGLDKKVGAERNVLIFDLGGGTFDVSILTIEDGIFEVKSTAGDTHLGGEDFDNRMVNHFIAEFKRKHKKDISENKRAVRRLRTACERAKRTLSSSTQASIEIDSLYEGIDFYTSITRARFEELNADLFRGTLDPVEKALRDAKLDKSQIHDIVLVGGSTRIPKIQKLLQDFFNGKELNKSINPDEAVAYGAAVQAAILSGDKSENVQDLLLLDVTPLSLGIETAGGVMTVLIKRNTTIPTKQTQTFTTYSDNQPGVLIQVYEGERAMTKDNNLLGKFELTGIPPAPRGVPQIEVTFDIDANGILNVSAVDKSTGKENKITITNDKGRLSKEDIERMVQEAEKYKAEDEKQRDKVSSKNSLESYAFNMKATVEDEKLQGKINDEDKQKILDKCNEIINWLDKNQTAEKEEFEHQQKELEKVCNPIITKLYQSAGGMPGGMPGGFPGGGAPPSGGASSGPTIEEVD
UniProt O00165, sequence (O00165 whole entry, looked up): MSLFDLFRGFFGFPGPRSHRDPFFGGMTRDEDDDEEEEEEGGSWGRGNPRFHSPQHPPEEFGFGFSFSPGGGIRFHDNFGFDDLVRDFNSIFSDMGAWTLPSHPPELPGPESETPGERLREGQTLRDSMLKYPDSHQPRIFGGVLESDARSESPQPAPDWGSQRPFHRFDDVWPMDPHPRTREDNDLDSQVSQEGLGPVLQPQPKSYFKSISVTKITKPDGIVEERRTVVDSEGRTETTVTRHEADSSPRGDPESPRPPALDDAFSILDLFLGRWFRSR
UniProt Q9H4A6, sequence (Q9H4A6 whole entry, looked up): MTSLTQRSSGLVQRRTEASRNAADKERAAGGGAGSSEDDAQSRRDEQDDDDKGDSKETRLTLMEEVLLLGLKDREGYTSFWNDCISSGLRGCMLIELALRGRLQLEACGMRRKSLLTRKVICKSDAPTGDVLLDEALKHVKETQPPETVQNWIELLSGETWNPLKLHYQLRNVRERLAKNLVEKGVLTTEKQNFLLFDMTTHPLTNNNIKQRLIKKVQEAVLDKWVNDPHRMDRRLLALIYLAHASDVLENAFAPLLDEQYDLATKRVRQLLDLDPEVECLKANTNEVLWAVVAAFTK
UniProt Q9Y680, sequence (Q9Y680 whole entry, looked up): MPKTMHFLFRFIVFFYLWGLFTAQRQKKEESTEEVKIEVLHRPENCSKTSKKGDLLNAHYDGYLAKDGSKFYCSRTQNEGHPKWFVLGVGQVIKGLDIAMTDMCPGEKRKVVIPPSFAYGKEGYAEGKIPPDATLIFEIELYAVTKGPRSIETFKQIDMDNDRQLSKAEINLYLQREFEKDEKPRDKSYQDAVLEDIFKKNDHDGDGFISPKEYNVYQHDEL
UniProt P85037, sequence (P85037 whole entry, looked up): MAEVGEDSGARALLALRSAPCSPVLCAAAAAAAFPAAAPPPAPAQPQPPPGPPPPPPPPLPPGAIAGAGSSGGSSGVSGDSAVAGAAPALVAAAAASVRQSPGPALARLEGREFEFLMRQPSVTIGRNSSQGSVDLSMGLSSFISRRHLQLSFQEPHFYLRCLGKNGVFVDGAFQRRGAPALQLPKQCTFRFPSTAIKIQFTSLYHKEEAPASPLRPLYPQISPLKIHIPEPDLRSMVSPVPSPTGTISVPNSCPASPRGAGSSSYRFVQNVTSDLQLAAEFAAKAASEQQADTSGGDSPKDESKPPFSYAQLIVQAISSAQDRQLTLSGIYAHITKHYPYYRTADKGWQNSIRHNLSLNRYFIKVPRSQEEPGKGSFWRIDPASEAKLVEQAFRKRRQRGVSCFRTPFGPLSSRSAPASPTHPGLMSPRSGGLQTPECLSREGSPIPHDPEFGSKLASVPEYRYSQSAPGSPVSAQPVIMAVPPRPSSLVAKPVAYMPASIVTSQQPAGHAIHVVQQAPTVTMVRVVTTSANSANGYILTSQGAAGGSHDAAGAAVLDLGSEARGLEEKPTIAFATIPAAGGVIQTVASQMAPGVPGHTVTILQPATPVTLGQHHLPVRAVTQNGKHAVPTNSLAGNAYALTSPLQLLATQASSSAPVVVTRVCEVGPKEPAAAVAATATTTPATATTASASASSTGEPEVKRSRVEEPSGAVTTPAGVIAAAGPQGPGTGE
UniProt Q6Y7W6, sequence (Q6Y7W6 whole entry, looked up): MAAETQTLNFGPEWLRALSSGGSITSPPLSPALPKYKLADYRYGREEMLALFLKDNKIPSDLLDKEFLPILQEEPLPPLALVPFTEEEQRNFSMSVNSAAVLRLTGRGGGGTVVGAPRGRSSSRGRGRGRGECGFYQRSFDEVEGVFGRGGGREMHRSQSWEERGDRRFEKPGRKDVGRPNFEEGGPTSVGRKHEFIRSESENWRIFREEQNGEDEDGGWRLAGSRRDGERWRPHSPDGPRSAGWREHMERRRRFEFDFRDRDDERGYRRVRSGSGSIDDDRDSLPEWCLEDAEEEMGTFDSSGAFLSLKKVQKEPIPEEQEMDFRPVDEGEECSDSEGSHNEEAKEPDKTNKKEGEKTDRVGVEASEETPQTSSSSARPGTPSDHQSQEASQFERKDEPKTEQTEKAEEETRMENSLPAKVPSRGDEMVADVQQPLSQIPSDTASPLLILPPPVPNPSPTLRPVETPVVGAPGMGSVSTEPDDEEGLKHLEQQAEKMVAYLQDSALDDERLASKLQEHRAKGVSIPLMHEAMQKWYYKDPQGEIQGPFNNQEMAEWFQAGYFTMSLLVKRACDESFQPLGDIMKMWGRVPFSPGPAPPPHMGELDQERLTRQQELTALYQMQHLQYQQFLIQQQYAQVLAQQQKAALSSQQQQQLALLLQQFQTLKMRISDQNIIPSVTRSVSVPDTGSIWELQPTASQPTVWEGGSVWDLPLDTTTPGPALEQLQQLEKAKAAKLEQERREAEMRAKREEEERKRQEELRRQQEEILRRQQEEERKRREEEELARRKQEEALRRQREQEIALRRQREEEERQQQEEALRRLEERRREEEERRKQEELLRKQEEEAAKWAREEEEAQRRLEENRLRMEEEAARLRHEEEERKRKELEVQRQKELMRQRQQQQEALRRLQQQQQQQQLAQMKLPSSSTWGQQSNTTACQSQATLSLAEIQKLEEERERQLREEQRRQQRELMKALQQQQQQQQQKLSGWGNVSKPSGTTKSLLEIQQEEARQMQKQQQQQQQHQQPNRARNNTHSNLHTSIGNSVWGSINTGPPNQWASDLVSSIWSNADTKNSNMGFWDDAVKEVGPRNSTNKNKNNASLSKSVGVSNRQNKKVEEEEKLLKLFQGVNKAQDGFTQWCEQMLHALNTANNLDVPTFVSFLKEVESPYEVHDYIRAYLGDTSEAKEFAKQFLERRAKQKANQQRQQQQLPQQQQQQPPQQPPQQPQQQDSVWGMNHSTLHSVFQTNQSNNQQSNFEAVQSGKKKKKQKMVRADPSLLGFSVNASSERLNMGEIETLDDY
UniProt P29084, sequence (P29084 whole entry, looked up): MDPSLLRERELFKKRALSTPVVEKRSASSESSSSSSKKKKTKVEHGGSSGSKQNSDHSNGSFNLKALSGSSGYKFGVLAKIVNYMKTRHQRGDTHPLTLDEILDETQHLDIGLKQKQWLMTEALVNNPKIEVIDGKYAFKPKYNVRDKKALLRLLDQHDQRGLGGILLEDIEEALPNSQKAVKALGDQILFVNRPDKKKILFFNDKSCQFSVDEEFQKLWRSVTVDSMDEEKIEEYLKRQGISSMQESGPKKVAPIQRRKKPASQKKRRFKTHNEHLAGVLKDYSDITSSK
UniProt P29083, sequence (P29083 whole entry, looked up): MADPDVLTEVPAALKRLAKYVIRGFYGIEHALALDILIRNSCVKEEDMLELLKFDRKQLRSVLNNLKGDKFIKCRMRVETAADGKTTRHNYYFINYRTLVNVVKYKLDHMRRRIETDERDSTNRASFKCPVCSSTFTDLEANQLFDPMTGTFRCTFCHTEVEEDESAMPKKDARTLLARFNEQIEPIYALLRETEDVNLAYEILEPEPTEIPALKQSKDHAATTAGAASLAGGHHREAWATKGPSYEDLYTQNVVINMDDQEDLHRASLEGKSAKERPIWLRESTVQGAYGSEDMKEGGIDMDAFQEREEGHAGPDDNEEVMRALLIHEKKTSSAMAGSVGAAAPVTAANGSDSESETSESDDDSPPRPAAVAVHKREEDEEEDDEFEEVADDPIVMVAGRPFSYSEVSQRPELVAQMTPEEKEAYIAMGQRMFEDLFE

| Target | log2 fold change [1] | log2 fold change (filanesib) | log2 fold change (zotarolimus) | log2 fold change (idasanutlin) | log2 fold change (alisertib) | log2 fold change [2] | log2 fold change (gefitinib) | log2 fold change [3] | log2 fold change (lapatinib) | log2 fold change (pictilisib) | log2 fold change [4] | log2 fold change (crizotinib) | log2 fold change [5] | log2 fold change [6] | log2 fold change (duvelisib) | log2 fold change (gandotinib) | log2 fold change (tozasertib) | log2 fold change [7] | log2 fold change (doramapimod) | log2 fold change (ispinesib) |
| --- | --- | --- | --- | --- | --- | --- | --- | --- | --- | --- | --- | --- | --- | --- | --- | --- | --- | --- | --- | --- |
| FOXK1 (UniProt P85037) | -0.002 | 0.361 | 1 (active) | -0.123 | -0.038 | 0.526 | 0.516 | 0.774 | 0.085 | 0.584 | -1.1 (active) | 0.336 | 0.897 | -0.482 | 0.582 | -1.34 (active) | 0.127 | -0.148 | -0.126 | 0.373 |
| FKBP7 (UniProt Q9Y680) | -0.152 | -0.036 | -0.029 | 0.047 | -0.063 | 0.047 | 0.086 | 0.003 | -0.065 | -0.007 | 0.052 | 0.094 | 0.003 | 0.114 | -0.043 | 0.114 | -0.054 | 0.005 | -0.023 | 0.044 |
| HSPA8 (UniProt P11142) | -0.008 | -0.035 | 0.005 | 0.018 | -0.036 | -0.004 | 0.018 | -0.012 | -0.018 | -0.039 | 0.003 | 0.039 | -0.048 | -0.009 | -0.026 | 0.014 | 0.01 | -0.003 | -0.008 | 0.028 |
| HLTF (UniProt Q14527) | -0.027 | -0.004 | -0.042 | -0.049 | 0.008 | 0.081 | 0.334 (active) | -0.126 | 0.013 | 0.007 | -0.034 | 0.045 | -0.143 | 0.006 | -0.006 | -0.078 | -0.023 | 0.063 | -0.003 | 0.006 |
| HMGN2 (UniProt P05204) | 0.01 | -0.043 | -0.048 | 0.041 | -0.028 | 0.073 | 0.046 | 0.09 | -0.051 | -0.264 | -0.093 | 0.051 | -0.201 | -0.019 | -0.062 | -0.212 | -0.031 | -0.058 | -0.1 | -0.048 |
| ICAM1 (UniProt P05362) | -0.018 | 0.132 | -0.038 | 0.042 | 0.002 | 0.08 | 0.029 | 0.104 | -0.028 | 0 | 0.052 | 0.142 | 0.026 | -0.069 | 0.024 | -0.134 | -0.062 | -0.054 | -0.012 | 0.121 |
| HAX1 (UniProt O00165) | -0.056 | 0.017 | 0.004 | 0.04 | -0.007 | -0.311 | -0.041 | -0.014 | -0.015 | -0.145 | 0.02 | -0.235 | -0.043 | 0.16 | -0.062 | -0.174 | -0.071 | 0.014 | 0.035 | -0.59 (active) |
| GTF2E2 (UniProt P29084) | -0.014 | 0.034 | 0.027 | -0.03 | -0.027 | 0 | 0.009 | -0.056 | 0.022 | 0.031 | 0.037 | 0.012 | -0.029 | -0.002 | 0.051 | -0.03 | 0.02 | 0.071 | -0.025 | -0.01 |
| IFT74 (UniProt Q96LB3) | 0.083 | -0.014 | 0.019 | -0.058 | -0.102 | 0.339 | 0.035 | 0.024 | -0.025 | 0.052 | 0.21 | -0.04 | 0.014 | 0.088 | 0.068 | -0.02 | -0.136 | -0.094 | 0.095 | -0.133 |
| GLYR1 (UniProt Q49A26) | -0.024 | 0.125 | -0.04 | 0 | 0.071 | -0.092 | 0.113 | -0.07 | 0.169 | -0.228 | 0.033 | 0.008 | -0.125 | 0.075 | -0.179 | 0.016 | -0.18 | -0.06 | 0.117 | -0.132 |
| GTF2E1 (UniProt P29083) | 0.042 | 0.01 | 0.004 | -0.032 | -0.026 | 0.06 | 0.013 | 0.012 | -0.037 | -0.002 | 0.008 | 0.02 | 0.118 | -0.088 | 0.035 | -0.011 | 0.046 | 0.059 | -0.03 | -0.028 |
| FKBP3 (UniProt Q00688) | 0.219 | -0.04 | 0.354 (active) | -0.015 | -0.052 | 0.047 | -0.023 | 0 | -0.029 | 0.004 | -0.02 | 0.017 | 0.074 | -0.076 | 0.016 | -0.024 | 0.004 | -0.006 | 0 | 0.019 |
| GOLPH3 (UniProt Q9H4A6) | 0.011 | -0.03 | 0.048 | -0.057 | -0.024 | 0.131 | 0.023 | 0.012 | -0.055 | -0.051 | -0.028 | 0.176 | 0.006 | -0.038 | 0.047 | -0.112 | 0.024 | 0.012 | -0.011 | 0.379 (active) |
| GIGYF2 (UniProt Q6Y7W6) | 0.005 | 0.008 | 0.016 | 0 | -0.023 | 0.07 | -0.043 | -0.026 | -0.016 | -0.027 | 0.005 | -0.084 | 0.083 | 0 | 0.006 | -0.03 | -0.012 | 0.114 | -0.028 | -0.179 |
| HDGFL2 (UniProt Q7Z4V5) | 0.032 | 0.056 | -0.025 | 0.012 | -0.051 | -0.013 | 0.025 | 0.04 | -0.019 | -0.004 | 0.086 | -0.007 | -0.052 | -0.04 | -0.047 | 0.005 | -0.004 | -0.061 | -0.045 | 0.019 |
